# Assay results as given in PubChem BioAssay (NCATS).
# Results filed as inconclusive are left out. Where a call stands in place of a potency, no number is given. Calls of active or inactive are those of the source. Unless noted, calls follow the shape of the dose curve; as a rule, active = well fitted curve in the direction sought with a large enough effect; inconclusive = small, poorly fitted or top-dose-only effect, or another doubt; inactive = no such curve, though single readings can be large; an effect the other way counts as inactive or inconclusive.
# Tests used:
# [1] = target: Glucocorticoid receptor (Homo sapiens) (UniProt P04150); assay: GR-GFP Redistribution (AID 450;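 active = compounds whose dose series gives a full or clear partial fitted curve of increased nuclear translocation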; also: potency is read from the fitted curve at half-maximal effect); settings: U2OS GR-GFP nuclear translocation, laser cytometry, 2 h
# Glucocorticoid receptor (Homo sapiens), sequence (P04150 whole entry, looked up, the tested form may be a part): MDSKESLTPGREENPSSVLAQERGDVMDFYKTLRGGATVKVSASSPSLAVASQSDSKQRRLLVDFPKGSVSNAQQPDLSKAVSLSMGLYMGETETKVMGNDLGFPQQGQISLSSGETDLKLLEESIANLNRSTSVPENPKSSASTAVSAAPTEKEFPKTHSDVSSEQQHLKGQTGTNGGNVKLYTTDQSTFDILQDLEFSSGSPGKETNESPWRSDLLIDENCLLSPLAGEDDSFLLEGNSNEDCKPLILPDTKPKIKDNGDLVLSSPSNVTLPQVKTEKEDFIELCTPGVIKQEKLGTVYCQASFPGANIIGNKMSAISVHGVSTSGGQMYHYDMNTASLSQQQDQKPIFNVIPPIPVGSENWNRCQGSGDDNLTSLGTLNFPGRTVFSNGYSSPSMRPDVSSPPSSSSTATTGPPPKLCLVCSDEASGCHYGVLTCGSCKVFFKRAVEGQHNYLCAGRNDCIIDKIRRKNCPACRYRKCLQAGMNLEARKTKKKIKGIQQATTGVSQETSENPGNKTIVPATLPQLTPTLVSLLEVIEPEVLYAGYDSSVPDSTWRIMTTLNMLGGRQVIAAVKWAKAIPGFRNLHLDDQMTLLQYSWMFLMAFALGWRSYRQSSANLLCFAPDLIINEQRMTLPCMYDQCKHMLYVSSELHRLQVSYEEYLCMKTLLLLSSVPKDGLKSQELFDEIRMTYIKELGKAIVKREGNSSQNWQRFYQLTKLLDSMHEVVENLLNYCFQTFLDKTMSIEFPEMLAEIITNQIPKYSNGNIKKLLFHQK
# [2] = target: Glucocorticoid receptor (Homo sapiens) (UniProt P04150); assay: GR-EFC Redistribution (AID 451; calls by dose curve; also: potency is read from the fitted curve at half-maximal effect); settings: CHO-K1 GR-EFC translocation, beta-gal luminescence, 2 h
# Outline: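 CHO-K1 cells stably expressing nuclear-localized β-gal enzyme acceptor and GR fused C-terminally to the enzyme donor fragment; ligand-driven nuclear translocation restores β-gal by complementation. Compounds titrated up to 46 uM final, 2 h at 37 °C; luminescence read.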
# [3] = target: Mitogen-activated protein kinase 10 (Mus musculus) (UniProt Q61831); assay: JNK3 AlphaScreen Assay (AID 530; active = well fitted curve in either direction with a large enough effect, not every such curve was filed as active;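 also: kinase came from lysate of stimulated human HepG2 cells; signal reports phosphorylation of biotinylated GST-cJun 1-79 at Ser73 with 10 µM ATP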); settings: JNK3 lysate, c-Jun phosphorylation; series mostly up to 57.1 µM
# Outline: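 Biotinylated GST-cJun(1-79) served as substrate for JNK3 in HepG2 lysates stimulated with IL-1beta and TNF-alpha. ATP was 10 uM final, pH 7.6. Ser73 phosphorylation was quantified by AlphaScreen (680 nm excitation).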
# [4] = target: 3',5'-cyclic-AMP phosphodiesterase 4B (Homo sapiens) (UniProt Q07343); assay: qHTS Assay for Inhibitors of PDE-IV (AID 607; active = well fitted activation curve with a large enough effect in the main read-out, with a control signal flat, not every such curve was filed as active); settings: HEK293 ACTOne CNG channel cells, membrane potential fluorescence; series mostly up to 22.9 µM
# 3',5'-cyclic-AMP phosphodiesterase 4B (Homo sapiens), sequence (Q07343 whole entry, looked up): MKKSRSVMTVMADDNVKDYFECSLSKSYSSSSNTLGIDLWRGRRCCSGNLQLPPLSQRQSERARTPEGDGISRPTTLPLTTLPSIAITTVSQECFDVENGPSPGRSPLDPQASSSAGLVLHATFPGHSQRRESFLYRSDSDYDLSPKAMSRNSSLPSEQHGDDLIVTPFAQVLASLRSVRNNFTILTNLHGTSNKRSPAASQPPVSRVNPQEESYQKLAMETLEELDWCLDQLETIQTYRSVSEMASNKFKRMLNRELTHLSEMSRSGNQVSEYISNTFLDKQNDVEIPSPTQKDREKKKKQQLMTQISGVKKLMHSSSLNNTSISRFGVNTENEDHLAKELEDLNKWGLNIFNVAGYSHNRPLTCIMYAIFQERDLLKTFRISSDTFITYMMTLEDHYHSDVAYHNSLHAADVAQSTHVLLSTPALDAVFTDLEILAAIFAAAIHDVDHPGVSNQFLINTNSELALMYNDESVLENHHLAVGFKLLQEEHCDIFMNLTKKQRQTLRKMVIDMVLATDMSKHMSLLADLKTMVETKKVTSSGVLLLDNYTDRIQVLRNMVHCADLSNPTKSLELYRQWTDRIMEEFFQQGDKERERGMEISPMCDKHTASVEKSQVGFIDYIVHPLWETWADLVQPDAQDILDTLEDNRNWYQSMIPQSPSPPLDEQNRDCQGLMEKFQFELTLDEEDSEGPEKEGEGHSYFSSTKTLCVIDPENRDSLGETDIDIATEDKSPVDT
# Outline: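 Cell-based read-out of cAMP via a modified cyclic nucleotide-gated channel and membrane potential dye (535/590 nm) in HEK293 cells expressing PDE4 endogenously. Compounds tested up to 22.9 uM final; 100 uM RO 20-1724 reference.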
# [5] = qHTS Assay for Lipid Storage Modulators (AID 1519; calls by dose curve); settings: Drosophila S3 cells, BODIPY lipid droplet/cell ratio, laser cytometry, cells loaded with oleic acid; for activity change, negative = inhibition: at 57.5 µM (top of the series)
# Outline: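 Cells seeded at 5,000 per well were treated with compounds over a concentration series and loaded with oleic acid (400 uM, as added). Lipid droplet fluorescence (488 nm excitation, 500-530 nm channel) was read by laser-scanning cytometry and normalized to 20 uM Triacsin C.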
# [6] = target: DNA dC->dU-editing enzyme APOBEC-3G (Homo sapiens) (UniProt Q9HC16); assay: qHTS for inhibitors of Vif-A3G interactions: Validation (AID 588379); settings: Vif-A3G protein interaction assay; series mostly up to 46.1 µM
# DNA dC->dU-editing enzyme APOBEC-3G (Homo sapiens), sequence (Q9HC16 whole entry, looked up): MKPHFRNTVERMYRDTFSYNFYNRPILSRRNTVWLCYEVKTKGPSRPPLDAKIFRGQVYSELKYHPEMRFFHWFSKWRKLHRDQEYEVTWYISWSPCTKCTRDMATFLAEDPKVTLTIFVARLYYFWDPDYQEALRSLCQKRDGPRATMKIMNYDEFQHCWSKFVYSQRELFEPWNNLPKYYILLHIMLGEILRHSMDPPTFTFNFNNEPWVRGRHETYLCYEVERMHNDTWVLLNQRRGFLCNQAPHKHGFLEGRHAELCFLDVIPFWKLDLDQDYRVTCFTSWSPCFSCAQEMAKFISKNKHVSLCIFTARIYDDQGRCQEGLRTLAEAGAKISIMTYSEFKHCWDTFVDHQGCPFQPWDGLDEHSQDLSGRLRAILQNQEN
# Outline: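 Yellow fluorescence (Ex 488, Em 500-530) of Vif-coexpressing HeLa A3G-eYFP cells, scanned by Acumen cytometer, reports blocked A3G degradation. Cells plated at 700/well overnight at 37 deg C before compound addition, then a further overnight compound incubation at 37 deg C.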
# [7] = tested on: Zika virus NS2B-NS3 protease; assay: Primary screen GU AMC qHTS for Zika virus inhibitors (AID 1347154); settings: Zika NS2B-NS3 unlinked protease, AMC fluorogenic substrate; series mostly up to 54.1 µM; also: nearly all actives have a fitted effect of over 70% in size
# Outline: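 Unlinked Zika NS2B hydrophilic domain/NS3 protease domain noncovalent complex (25 nM final) in 10 mM Tris-HCl pH 8.0, 0.01% Tween 20, with AMC peptide substrate. Fluorescence (ex 340, em 450 nm) change over 15 min, room temperature; percent inhibition fitted to 4-parameter Hill equation.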
# [8] = Primary qHTS for small molecule stabilizers of the endoplasmic reticulum resident proteome: Secreted ER Calcium Modulated Protein (SERCaMP) assay (AID 1508630); settings: SH-SY5Y GLuc-SERCaMP (Gaussia luciferase released on ER calcium loss) secretion, thapsigargin, luminescence; series mostly up to 38.4 µM
# Outline: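 The SH-SY5Y reporter protocol was run at 3 concentrations up to 38.3 uM (primary) or 11 concentrations (follow-up): 16 h compound, 100 nM thapsigargin for 4 h, then extracellular luciferase luminescence.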
# [9] = target: Ubiquitin carboxyl-terminal hydrolase 1 (Homo sapiens) (UniProt O94782); assay: Inhibitors of USP1/UAF1: Pilot qHTS (AID 504865); settings: purified USP1/UAF1, Ub-rhodamine cleavage fluorescence; series mostly up to 114 µM; also: nearly all actives have a fitted effect of over 35% in size; also: potency is read from the fitted curve at half-maximal effect;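 as to activity change, negative = inhibition: rhodamine fluorescence freed from ubiquitin-rhodamine substrate followed over time; top concentration of the series differs between compounds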
# Ubiquitin carboxyl-terminal hydrolase 1 (Homo sapiens), sequence (O94782 whole entry, looked up): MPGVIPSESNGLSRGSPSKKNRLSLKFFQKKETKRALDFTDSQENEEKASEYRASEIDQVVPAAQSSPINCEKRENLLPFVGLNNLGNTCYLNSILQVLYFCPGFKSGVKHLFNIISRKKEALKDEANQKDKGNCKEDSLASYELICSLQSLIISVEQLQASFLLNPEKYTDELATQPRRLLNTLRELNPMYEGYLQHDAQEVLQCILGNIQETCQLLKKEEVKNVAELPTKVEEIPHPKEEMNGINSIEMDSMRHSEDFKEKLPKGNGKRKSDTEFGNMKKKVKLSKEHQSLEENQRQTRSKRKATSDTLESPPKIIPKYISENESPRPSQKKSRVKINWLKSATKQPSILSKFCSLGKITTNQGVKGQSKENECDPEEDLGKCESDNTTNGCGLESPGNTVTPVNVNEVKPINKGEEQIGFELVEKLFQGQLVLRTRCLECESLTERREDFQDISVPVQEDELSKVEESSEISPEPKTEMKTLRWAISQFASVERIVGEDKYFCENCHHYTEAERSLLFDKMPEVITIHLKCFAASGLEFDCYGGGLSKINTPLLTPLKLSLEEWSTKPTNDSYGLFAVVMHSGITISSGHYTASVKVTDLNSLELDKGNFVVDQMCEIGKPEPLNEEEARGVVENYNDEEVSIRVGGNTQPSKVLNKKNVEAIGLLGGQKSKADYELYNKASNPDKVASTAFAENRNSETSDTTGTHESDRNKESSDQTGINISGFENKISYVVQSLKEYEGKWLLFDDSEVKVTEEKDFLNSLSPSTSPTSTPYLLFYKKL
# Outline: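 USP1/UAF1 complex (1nM) preincubated with compound 15 min at room temperature, then Ub-Rho substrate (150nM final) added. Fluorescence read kinetically at 480/540 nm, 6 reads every 60 seconds. Buffer: 50mM HEPES pH 7.8, 0.5mM EDTA, 0.1 mg/ml BSA, 1mM TCEP, 0.01% Tween-20.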
# [10] = target: Cytochrome P450 3A4 (Homo sapiens) (UniProt P08684); assay: qHTS Assay for Inhibitors and Substrates of Cytochrome P450 3A4 (AID 884); settings: recombinant CYP3A4, Luciferin-PPXE luminescence; series mostly up to 57.1 µM; also: nearly all actives have a fitted effect of over 50% in size
# Cytochrome P450 3A4 (Homo sapiens), sequence (P08684 whole entry, looked up): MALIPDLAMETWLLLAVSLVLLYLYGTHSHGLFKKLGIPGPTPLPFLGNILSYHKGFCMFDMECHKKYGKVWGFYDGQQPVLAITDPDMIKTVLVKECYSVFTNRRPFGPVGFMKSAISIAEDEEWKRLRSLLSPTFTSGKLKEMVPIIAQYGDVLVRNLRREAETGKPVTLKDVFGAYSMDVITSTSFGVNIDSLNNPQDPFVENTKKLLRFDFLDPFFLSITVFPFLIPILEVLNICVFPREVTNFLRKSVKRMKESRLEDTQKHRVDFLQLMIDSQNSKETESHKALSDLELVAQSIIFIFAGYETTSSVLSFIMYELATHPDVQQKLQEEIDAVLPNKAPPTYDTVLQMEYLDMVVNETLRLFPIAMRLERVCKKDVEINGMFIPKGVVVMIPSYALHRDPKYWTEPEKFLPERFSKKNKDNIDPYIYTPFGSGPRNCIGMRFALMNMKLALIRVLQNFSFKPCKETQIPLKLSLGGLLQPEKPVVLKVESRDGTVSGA
# Outline: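 Luminescent readout of luciferin produced by CYP3A4 (20 nM) dealkylation of Luciferin-PPXE, 25 uM (its KM). NADPH-driven reaction ran 60 min at RT after 10 min compound preincubation; data scaled to 57 uM ketoconazole as 100% inhibition.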
# [11] = target: Cytochrome P450 1A2 (Homo sapiens) (UniProt P05177); assay: p450-cyp1a2 (AID 410; calls by dose curve; also: potency is read from the fitted curve at half-maximal effect); settings: recombinant CYP1A2, luciferin-ME demethylation, luminescence; series mostly up to 57 µM
# Cytochrome P450 1A2 (Homo sapiens), sequence (P05177 whole entry, looked up): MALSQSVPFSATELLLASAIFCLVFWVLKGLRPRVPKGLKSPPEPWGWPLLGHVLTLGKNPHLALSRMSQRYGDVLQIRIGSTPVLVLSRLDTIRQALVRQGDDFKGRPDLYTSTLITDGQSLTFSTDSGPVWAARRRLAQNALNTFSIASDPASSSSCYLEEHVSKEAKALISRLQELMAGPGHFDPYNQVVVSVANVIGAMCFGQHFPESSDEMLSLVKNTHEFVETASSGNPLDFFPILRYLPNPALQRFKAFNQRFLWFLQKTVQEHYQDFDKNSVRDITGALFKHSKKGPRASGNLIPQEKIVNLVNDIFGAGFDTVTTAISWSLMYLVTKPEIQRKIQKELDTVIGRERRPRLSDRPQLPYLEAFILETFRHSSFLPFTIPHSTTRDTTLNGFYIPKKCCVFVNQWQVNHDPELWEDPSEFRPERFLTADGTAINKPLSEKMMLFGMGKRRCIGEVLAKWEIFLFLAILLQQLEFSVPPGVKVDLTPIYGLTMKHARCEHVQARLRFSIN
# Outline: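 20nM CYP1A2, 100uM Luciferin-ME (=Km), 100mM KPO4; cpd 10 min RT; +NADPH regen, 60 min RT; stop/detect 20 min; luminescence. Normalized to furafylline 57 uM = full inhibition.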
# [12] = target: Cytochrome P450 2C9 (Homo sapiens) (UniProt P11712); assay: qHTS Assay for Inhibitors and Substrates of Cytochrome P450 2C9 (AID 883); settings: recombinant CYP2C9, luciferin-H luminescence, 60 min; series mostly up to 57.1 µM; also: potency is read from the fitted curve at half-maximal effect; nearly all actives have a fitted effect of over 60% in size
# Cytochrome P450 2C9 (Homo sapiens), sequence (P11712 whole entry, looked up): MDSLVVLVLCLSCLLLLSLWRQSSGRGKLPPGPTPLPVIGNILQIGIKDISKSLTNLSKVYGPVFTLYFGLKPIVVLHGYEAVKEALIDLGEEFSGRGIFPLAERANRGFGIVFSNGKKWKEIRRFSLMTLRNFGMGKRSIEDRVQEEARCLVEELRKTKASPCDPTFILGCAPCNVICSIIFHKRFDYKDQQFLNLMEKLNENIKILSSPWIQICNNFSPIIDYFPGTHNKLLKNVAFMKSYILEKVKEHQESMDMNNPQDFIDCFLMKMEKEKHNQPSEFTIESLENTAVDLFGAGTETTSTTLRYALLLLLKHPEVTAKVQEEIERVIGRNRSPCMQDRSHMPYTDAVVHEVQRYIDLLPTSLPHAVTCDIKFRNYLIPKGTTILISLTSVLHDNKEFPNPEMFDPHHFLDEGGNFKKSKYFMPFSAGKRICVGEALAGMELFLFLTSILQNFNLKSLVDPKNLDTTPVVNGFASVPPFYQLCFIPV
# Outline: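 CYP2C9 deoxyluciferin hydroxylation, 37C, 60 min with NADPH regeneration; 10nM enzyme, 100uM Luciferin-H (KM). Glo detection reagent stopped reaction; luminescence normalized to sulphaphenazole (57uM) full inhibition.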
# [13] = target: Cytochrome P450 3A4 (Homo sapiens) (UniProt P08684); assay: qHTS Assay for Activators of Cytochrome P450 3A4 (AID 885); settings: recombinant CYP3A4, Luciferin-PPXE luminescence, 60 min; series mostly up to 57.1 µM; also: nearly all actives have a fitted effect of over 65% in size
# Outline: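 Luminescent readout of luciferin formed from 25 uM Luciferin-PPXE (KM level) by 20 nM CYP3A4 in 200 mM KPO4, with 60 min NADPH-driven reaction at room temperature after 10 min compound exposure. Ketoconazole (57 uM) defined 100% inhibition.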
# [14] = target: Cytochrome P450 2C19 (Homo sapiens) (UniProt P33261); assay: qHTS Assay for Inhibitors and Substrates of Cytochrome P450 2C19 (AID 899); settings: recombinant CYP2C19, luciferin-H EGE luminescence; series mostly up to 57.1 µM; also: potency is read from the fitted curve at half-maximal effect; nearly all actives have a fitted effect of over 60% in size
# Cytochrome P450 2C19 (Homo sapiens), sequence (P33261 whole entry, looked up): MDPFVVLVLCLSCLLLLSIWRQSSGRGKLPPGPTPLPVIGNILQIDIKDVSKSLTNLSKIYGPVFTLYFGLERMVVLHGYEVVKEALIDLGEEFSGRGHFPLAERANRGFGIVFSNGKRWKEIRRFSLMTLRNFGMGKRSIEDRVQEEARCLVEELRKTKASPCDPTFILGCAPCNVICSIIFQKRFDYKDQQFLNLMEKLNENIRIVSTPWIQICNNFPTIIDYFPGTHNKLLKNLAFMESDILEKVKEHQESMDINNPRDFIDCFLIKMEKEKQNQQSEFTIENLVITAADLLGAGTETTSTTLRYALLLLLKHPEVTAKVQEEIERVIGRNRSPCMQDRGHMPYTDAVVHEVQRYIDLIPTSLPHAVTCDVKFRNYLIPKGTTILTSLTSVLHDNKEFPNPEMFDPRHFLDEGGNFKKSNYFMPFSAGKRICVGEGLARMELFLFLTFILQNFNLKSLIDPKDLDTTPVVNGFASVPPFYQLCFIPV
# Outline: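 In 50mM KPO4, the reaction held 5nM enzyme and KM-level (10uM) Luciferin-H EGE; it ran 60 min at 37C after NADPH regeneration and a 10 min compound preincubation. Luminescence values were scaled to 57uM ketoconazole as complete inhibition.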
# [15] = measured here: cell count channel max response
# [16] = measured here: lipid channel max response
structure (smiles),measurement,setting,value
CCCCCCCCCCCCCCCC(=O)NC(C)C,Potency,[1],> 46 µM (inactive)
same,Potency,[2],> 46 µM (inactive)
same,Potency,[3],inactive
same,Potency,[4],inactive
same,"activity change, negative = inhibition",[5],0.0182% (inactive)
same,max response,[5]; [15],-14.5%
same,max response,[5]; [16],-16.6%
same,Potency,[6],inactive
same,Potency,[7],inactive
same,Potency,[8],inactive
NC(C(=O)O)c1cc(O)c(Cl)c(O)c1 (configuration not stated),Potency,[7],inactive
same,Potency,[8],inactive
CCN(CC)CC1CCN(c2ncc3ncnc(Nc4ccc(F)c(Cl)c4)c3n2)CC1,Potency,[7],inactive
same,Potency,[8],inactive
Cc1cc(C(=O)O)ccc1[C@H](N)C(=O)O,Potency,[1],> 46 µM (inactive)
same,Potency,[3],inactive
same,"activity change, negative = inhibition",[5],1.88% (inactive)
same,max response,[5]; [15],7.87%
same,max response,[5]; [16],9.03%
same,Potency,[9],inactive
same,Potency,[6],inactive
same,Potency,[7],inactive
same,Potency,[8],inactive
Nc1ncnc2c1ncn2[C@@H]1O[C@H](COP(=O)(O)OP(=O)(O)O)[C@@H](O)[C@H]1O,Potency,[10],inactive
same,"activity change, negative = inhibition",[5],5.3% (inactive)
same,max response,[5]; [15],-2.57%
same,max response,[5]; [16],2.42%
same,Potency,[9],inactive
same,Potency,[6],inactive
same,Potency,[7],inactive
same,Potency,[8],inactive
Nc1[nH]nc2nc3ccccc3nc12,Potency,[11],0.316 µM (active)
same,Potency,[1],> 46 µM (inactive)
same,Potency,[2],> 46 µM (inactive)
same,Potency,[3],inactive
same,Potency,[12],2 µM (active)
same,Potency,[13],inactive
same,Potency,[14],0.631 µM (active)
same,Potency,[6],inactive
same,Potency,[7],inactive
same,Potency,[8],inactive
O=C(Nc1ccccc1)N[C@H]1C[C@H](C(=O)O)Nc2cc(Cl)cc(Cl)c21,Potency,[4],inactive
same,Potency,[13],inactive
same,"activity change, negative = inhibition",[5],6.02% (inactive)
same,max response,[5]; [15],-4.62%
same,max response,[5]; [16],0.745%
same,Potency,[6],inactive
same,Potency,[7],inactive
same,Potency,[8],inactive
C[C@@H](CC(=O)O)[C@@H](N)C(=O)O,Potency,[1],> 46 µM (inactive)
same,Potency,[2],> 46 µM (inactive)
same,Potency,[3],inactive
same,Potency,[4],inactive
same,"activity change, negative = inhibition",[5],-3.19% (inactive)
same,max response,[5]; [15],-10.3%
same,max response,[5]; [16],-14.3%
same,Potency,[6],inactive
same,Potency,[7],inactive
same,Potency,[8],inactive
O=C1CC2(CCCC2)CC(=O)N1CCNC[C@H]1COc2ccccc2O1,Potency,[4],inactive
same,"activity change, negative = inhibition",[5],-0.603% (inactive)
same,max response,[5]; [15],16.6%
same,max response,[5]; [16],17.5%
same,Potency,[9],inactive
same,Potency,[6],inactive
same,Potency,[7],inactive
same,Potency,[8],inactive
O=C1CC[C@H](C(=O)O)N1,Potency,[7],inactive
same,Potency,[8],inactive
CC(C)(C)n1nc(-c2ccc(Cl)cc2)c2c(N)ncnc21,Potency,[7],inactive
same,Potency,[8],inactive
Cc1ccc(-c2nn(C(C)(C)C)c3ncnc(N)c23)cc1,Potency,[7],inactive
same,Potency,[8],inactive
COc1ccc2[nH]c(-c3ccccc3)c(CCNC(C)=O)c2c1,Potency,[11],1.26 µM (active)
same,Potency,[2],> 46 µM (inactive)
same,Potency,[3],inactive
same,Potency,[4],inactive
same,Potency,[13],inactive
same,Potency,[14],7.94 µM (active)
same,Potency,[6],inactive
same,Potency,[7],inactive
same,Potency,[8],inactive
Cc1sc(N)c(C(=O)c2cccc(C(F)(F)F)c2)c1C,Potency,[11],15.8 µM (active)
same,Potency,[1],> 46 µM (inactive)
same,Potency,[2],> 46 µM (inactive)
same,Potency,[13],inactive
same,Potency,[9],50.1 µM (active)
same,Potency,[6],inactive
same,Potency,[7],inactive
same,Potency,[8],inactive
CN(CCc1ccc(Cl)c(Cl)c1)CCN1CCCC1,Potency,[1],> 46 µM (inactive)
same,Potency,[2],> 46 µM (inactive)
same,Potency,[3],inactive
same,"activity change, negative = inhibition",[5],-5.91% (inactive)
same,max response,[5]; [15],22.4%
same,max response,[5]; [16],15.8%
same,Potency,[6],inactive
same,Potency,[7],inactive
same,Potency,[8],inactive
COC(=O)[C@H]1[C@@H]2C[C@H]3c4[nH]c5ccccc5c4CCN3C[C@@H]2CC[C@@H]1O,Potency,[3],inactive
same,"activity change, negative = inhibition",[5],4.47% (inactive)
same,max response,[5]; [15],-3.24%
same,max response,[5]; [16],4.05%
same,Potency,[9],inactive
same,Potency,[6],inactive
same,Potency,[7],inactive
same,Potency,[8],inactive
